From PubChem BioAssay (Tox21)
Several values for one entry are separate records, joined by “and”; a condition that tells them apart may be missing. Equal entries are not always repeated. Results filed as inconclusive are left out. A call without a number means that no potency is given here. A structure can be active in one record and inactive in another. Activity calls are given as the source filed them. Unless noted, the call rests on the fitted dose curve.

Molecular target: D(2) dopamine receptor (Homo sapiens) (UniProt P14416)
Assay: Dopamine D2 receptor (DRD2) small molecule agonists, cell-based qHTS assay (AID 1963594); further: nearly all actives have a fitted effect of over 35% in size; further: potency means the concentration at half of the fitted maximal effect
Details: HEK293-DRD2 cAMP HTRF, agonist mode, 30 min; series mostly up to 92.4 µM
Procedure, shortened: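 HEK293 cells stably expressing human DRD2, pre-treated with PDE inhibitor Ro20-1724 (0.1 mM final) and compound 10 min at room temperature, then stimulated with NKH477 (200nM […]) for 30 min. cAMP read by HTRF (665/620 nm).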

Chain of D(2) dopamine receptor (Homo sapiens) (P14416 whole entry, looked up): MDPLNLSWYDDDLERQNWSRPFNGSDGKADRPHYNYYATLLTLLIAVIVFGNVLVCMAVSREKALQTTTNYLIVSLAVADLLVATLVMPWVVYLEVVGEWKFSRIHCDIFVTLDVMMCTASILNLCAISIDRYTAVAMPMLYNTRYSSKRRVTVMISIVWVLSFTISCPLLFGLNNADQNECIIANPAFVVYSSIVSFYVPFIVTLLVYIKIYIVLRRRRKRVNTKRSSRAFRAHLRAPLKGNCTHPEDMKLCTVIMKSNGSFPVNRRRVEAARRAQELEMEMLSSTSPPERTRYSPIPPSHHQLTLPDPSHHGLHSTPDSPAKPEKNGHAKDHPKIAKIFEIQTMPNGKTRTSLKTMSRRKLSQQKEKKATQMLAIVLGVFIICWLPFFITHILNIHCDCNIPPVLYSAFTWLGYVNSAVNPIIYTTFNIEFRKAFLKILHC

SMILES | Potency
CCC(C)OC(=O)c1ccc(O)cc1 (stereo unspecified) | inactive
O=c1n(CC2CO2)c(=O)n(CC2CO2)c(=O)n1CC1CO1 (stereo unspecified) | inactive
COc1ccc2c(c1)c(CC(=O)O)c(C)n2C(=O)c1ccc(Cl)cc1 | inactive
Oc1c(Cl)cc(Cl)c(Cl)c1Cc1c(O)c(Cl)cc(Cl)c1Cl | inactive
NC(=O)c1ncn([C@@H]2O[C@H](CO)[C@@H](O)[C@H]2O)n1 | inactive
CC(=O)OCC(=O)[C@@]12N=C(C)O[C@@H]1C[C@H]1[C@@H]3CCC4=CC(=O)C=C[C@]4(C)[C@H]3[C@@H](O)C[C@@]12C | inactive
CCCCC(CC)COC(=O)C(C#N)=C(c1ccccc1)c1ccccc1 (stereo unspecified) | inactive
OC1CCCCC1 | inactive
Cc1cc(=O)[nH]c(=S)[nH]1 | inactive
O=c1c(O)c(-c2ccc(O)cc2)oc2cc(O)cc(O)c12 | inactive
COCCOCCOC | inactive
C=C(C)C(=O)OCCCCCC | inactive
C=C(C)C1CC=C(C)C(OC(C)=O)C1 (stereo unspecified) | inactive
Nc1ncn([C@@H]2O[C@H](CO)[C@@H](O)[C@H]2O)c(=O)n1 | inactive
C=C1C2CCC(C2)C1(C)C (stereo unspecified) | inactive
COCc1c(C(C)C)nc(C(C)C)c(/C=C/[C@@H](O)C[C@@H](O)CC(=O)O)c1-c1ccc(F)cc1 | inactive
CC(=O)Nc1ccc(C(=O)CCl)cc1 | inactive
C=CC(C)(CCC=C(C)C)OC(C)=O (stereo unspecified) | inactive
C[C@]12C[C@H](O)[C@H]3[C@@H](CCC4=CC(=O)CC[C@@]43C)[C@@H]1CC[C@@H]2C(=O)CO | inactive

SMILES | Potency
CCCCCCCC(=O)OC | inactive and 61.1 µM (active)
O=C(Cl)c1c(Cl)c(Cl)c(C(=O)Cl)c(Cl)c1Cl | inactive
OC(Cn1cncn1)(Cn1cncn1)c1ccc(F)cc1F | inactive
COC(=O)CCCCC(=O)OC | inactive
C[C@]12CC[C@@H]3c4ccc(O)cc4CC[C@H]3[C@@H]1CC[C@H]2O | inactive
CCCN(CCC)C(=O)SCC | inactive
C=C(C#N)C(=O)OCC | inactive
CC(=O)Nc1nnc(S(N)(=O)=O)s1 | inactive
O=[Se](O)O | inactive
CCCCCCCCCCC(CO)CCCCCCCC (stereo unspecified) | inactive
C#C[C@]1(O)CC[C@H]2[C@@H]3CCC4=Cc5oncc5C[C@]4(C)[C@H]3CC[C@@]21C | inactive
COC(C)COC(C)COC(C)CO (stereo unspecified) | inactive
Brc1ccc(Oc2ccc(Br)cc2)cc1 | inactive
O=C(c1ccc(O)cc1)c1ccc(O)cc1O | inactive
CCCC(O)C(CC)CO (stereo unspecified) | inactive
CC(=O)Oc1ccc(C(c2ccc(OC(C)=O)cc2)c2ccccn2)cc1 | inactive
CC1COC(=O)O1 (stereo unspecified) | inactive
CC(=O)O[C@]1(C(C)=O)CC[C@H]2[C@@H]3C=C(Cl)C4=CC(=O)CC[C@]4(C)[C@H]3CC[C@@]21C | inactive
O=C(CC(C(=O)OC1CCCCC1)S(=O)(=O)O)OC1CCCCC1 (stereo unspecified) | inactive

Molecular target: D(2) dopamine receptor (Homo sapiens) (UniProt P14416)
Assay: Dopamine D2 receptor (DRD2) small molecule antagonists, cell-based qHTS assay (AID 1963595; active means well fitted inhibition curve with a large enough effect in the signal ratio in the repeat runs, with a control signal flat; the % refers to the signal ratio)
Details: HEK293-DRD2 cAMP HTRF antagonist mode; series mostly up to 92.4 µM
Procedure, shortened: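 HEK293 cells stably expressing DRD2 were preincubated with 0.1 mM Ro20-1724, then with compound for 10 min at room temperature. Cells were stimulated with 200 nM NKH477 plus 12 nM quinpirole for 30 min, and cAMP was read by HTRF.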

SMILES | Potency
CCC(C)OC(=O)c1ccc(O)cc1 (stereo unspecified) | inactive
O=c1n(CC2CO2)c(=O)n(CC2CO2)c(=O)n1CC1CO1 (stereo unspecified) | inactive
COc1ccc2c(c1)c(CC(=O)O)c(C)n2C(=O)c1ccc(Cl)cc1 | inactive
Oc1c(Cl)cc(Cl)c(Cl)c1Cc1c(O)c(Cl)cc(Cl)c1Cl | inactive
NC(=O)c1ncn([C@@H]2O[C@H](CO)[C@@H](O)[C@H]2O)n1 | inactive
CC(=O)OCC(=O)[C@@]12N=C(C)O[C@@H]1C[C@H]1[C@@H]3CCC4=CC(=O)C=C[C@]4(C)[C@H]3[C@@H](O)C[C@@]12C | inactive
CCCCC(CC)COC(=O)C(C#N)=C(c1ccccc1)c1ccccc1 (stereo unspecified) | inactive
Cc1cc(=O)[nH]c(=S)[nH]1 | inactive
O=c1c(O)c(-c2ccc(O)cc2)oc2cc(O)cc(O)c12 | inactive
COCCOCCOC | inactive
C=C(C)C1CC=C(C)C(OC(C)=O)C1 (stereo unspecified) | inactive
Nc1ncn([C@@H]2O[C@H](CO)[C@@H](O)[C@H]2O)c(=O)n1 | inactive
C=C1C2CCC(C2)C1(C)C (stereo unspecified) | inactive
COCc1c(C(C)C)nc(C(C)C)c(/C=C/[C@@H](O)C[C@@H](O)CC(=O)O)c1-c1ccc(F)cc1 | inactive
CC(=O)Nc1ccc(C(=O)CCl)cc1 | inactive
C=CC(C)(CCC=C(C)C)OC(C)=O (stereo unspecified) | inactive
C[C@]12C[C@H](O)[C@H]3[C@@H](CCC4=CC(=O)CC[C@@]43C)[C@@H]1CC[C@@H]2C(=O)CO | inactive
CCCCCCCC(=O)OC | inactive
O=C(Cl)c1c(Cl)c(Cl)c(C(=O)Cl)c(Cl)c1Cl | inactive

SMILES | Potency
OC(Cn1cncn1)(Cn1cncn1)c1ccc(F)cc1F | inactive
COC(=O)CCCCC(=O)OC | inactive
C[C@]12CC[C@@H]3c4ccc(O)cc4CC[C@H]3[C@@H]1CC[C@H]2O | inactive
CCCN(CCC)C(=O)SCC | inactive
C=C(C#N)C(=O)OCC | inactive
C[Si]1(C)O[Si](C)(C)O[Si](C)(C)O[Si](C)(C)O1 | inactive
CC(=O)Nc1nnc(S(N)(=O)=O)s1 | inactive
O=[Se](O)O | inactive
CCCCCCCCCCC(CO)CCCCCCCC (stereo unspecified) | inactive
C#C[C@]1(O)CC[C@H]2[C@@H]3CCC4=Cc5oncc5C[C@]4(C)[C@H]3CC[C@@]21C | inactive
COC(C)COC(C)COC(C)CO (stereo unspecified) | inactive
Brc1ccc(Oc2ccc(Br)cc2)cc1 | inactive
O=C1CCCCCCCCCCCN1 | inactive
O=C(c1ccc(O)cc1)c1ccc(O)cc1O | inactive
CCCC(O)C(CC)CO (stereo unspecified) | inactive
CC(=O)Oc1ccc(C(c2ccc(OC(C)=O)cc2)c2ccccn2)cc1 | inactive
CC1COC(=O)O1 (stereo unspecified) | inactive
CC(=O)O[C@]1(C(C)=O)CC[C@H]2[C@@H]3C=C(Cl)C4=CC(=O)CC[C@]4(C)[C@H]3CC[C@@]21C | inactive
O=C(CC(C(=O)OC1CCCCC1)S(=O)(=O)O)OC1CCCCC1 (stereo unspecified) | inactive
